In assay [1] the target is Cytochrome P450 2D6 (Homo sapiens) (UniProt P10635). As to the kind of experiment: Cytochrome P450 family 2 subfamily D member 6 (CYP2D6) small molecule antagonists: luciferase biochemical (cell-free) qHTS assay (AID 1645840; active means well fitted curve in the direction sought with a large enough effect in the repeat runs; an effect the other way counts as inactive or inconclusive; further: nearly all actives have a fitted effect of over 55% in size). Put shortly:
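P450-Glo luminescent screen: recombinant CYP2D6 enzyme–proluciferin substrate mix preincubated with compound 10 min at room temperature, then NADPH regeneration added for 1 h at room temperature. Detection reagent added for 20 min; luciferin light read as relative luminescence units.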
Background: qHTS replaces the single test concentration by a dilution series.

A short description of assay [2]: Primary qHTS for inhibitors of nuclear receptor binding SET domain protein 2 (NSD2) in an isogenic RCH-ACV NSD2 p.E1099K mutant (9B) (AID 1645876). Further: nearly all actives have a fitted effect of over 70% in size.
Assay [3] in a line: Primary qHTS for inhibitors of nuclear receptor binding SET domain protein 2 (NSD2) in an RCH-ACV wild type WT cells (2C) (AID 1645877). Further: nearly all actives have a fitted effect of over 70% in size.
For assay [4], the target named is Cytochrome P450 2C9 (Homo sapiens) (UniProt P11712). Put plainly: Cytochrome P450 family 2 subfamily C member 9 (CYP2C9) small molecule antagonists: luciferase biochemical (cell-free) qHTS assay (AID 1645842; active means well fitted curve in the direction sought with a large enough effect in the repeat runs; an effect the other way counts as inactive or inconclusive; further: nearly all actives have a fitted effect of over 55% in size). A digest of the protocol:
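Luminescence, after 20 min with luciferin detection reagent, reflected CYP2C9 turnover during a 1 h NADPH-driven reaction at 37C. Enzyme-substrate mix contained 0.4% bovine serum albumin and was preincubated with compound 10 min at room temperature.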

For assay [5], the target named is N-terminal Xaa-Pro-Lys N-methyltransferase 1 (Homo sapiens) (UniProt Q9BV86). As to the kind of experiment: Confirmatory qHTS for Inhibitors of N-terminal methyltransferase 1 (NTMT1): MTaseGlo Assay (AID 1645874). Further: nearly all actives have a fitted effect of over 65% in size. A digest of the protocol:
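NTMT1 (125 nM) preincubated 15 min with compound and 100 uM SAM, then 1 uM SPKRIA peptide added for 30 min at room temperature. SAH detected by MTase-Glo luminescence; normalized to no-enzyme and DMSO controls, fitted to 4-parameter Hill.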

Inconclusive results are not listed. Active and inactive are the calls of the source. Unless noted, the call rests on the fitted dose curve; in most records, active means well fitted curve in the direction sought with a large enough effect; inconclusive means small, poorly fitted or top-dose-only effect, or another doubt; inactive means no such curve, though single readings can be large; an effect the other way counts as inactive or inconclusive.
Potency means the concentration at half of the fitted maximal effect.

Cytochrome P450 2C9 (Homo sapiens), sequence (P11712 whole entry, looked up): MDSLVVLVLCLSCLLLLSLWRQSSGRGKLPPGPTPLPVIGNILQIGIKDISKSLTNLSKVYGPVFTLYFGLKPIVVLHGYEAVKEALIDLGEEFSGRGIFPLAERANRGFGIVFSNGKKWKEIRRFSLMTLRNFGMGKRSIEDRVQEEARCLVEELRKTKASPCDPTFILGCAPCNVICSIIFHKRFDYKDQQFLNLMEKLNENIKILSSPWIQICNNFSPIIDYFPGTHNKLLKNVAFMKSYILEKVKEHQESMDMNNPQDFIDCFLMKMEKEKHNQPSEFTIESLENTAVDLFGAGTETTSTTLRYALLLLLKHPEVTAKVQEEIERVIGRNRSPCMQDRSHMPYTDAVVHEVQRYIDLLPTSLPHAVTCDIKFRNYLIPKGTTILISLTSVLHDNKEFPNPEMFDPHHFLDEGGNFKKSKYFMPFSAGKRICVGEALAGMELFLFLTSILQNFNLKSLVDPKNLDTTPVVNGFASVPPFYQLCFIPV
Cytochrome P450 2D6 (Homo sapiens), sequence (P10635 whole entry, looked up): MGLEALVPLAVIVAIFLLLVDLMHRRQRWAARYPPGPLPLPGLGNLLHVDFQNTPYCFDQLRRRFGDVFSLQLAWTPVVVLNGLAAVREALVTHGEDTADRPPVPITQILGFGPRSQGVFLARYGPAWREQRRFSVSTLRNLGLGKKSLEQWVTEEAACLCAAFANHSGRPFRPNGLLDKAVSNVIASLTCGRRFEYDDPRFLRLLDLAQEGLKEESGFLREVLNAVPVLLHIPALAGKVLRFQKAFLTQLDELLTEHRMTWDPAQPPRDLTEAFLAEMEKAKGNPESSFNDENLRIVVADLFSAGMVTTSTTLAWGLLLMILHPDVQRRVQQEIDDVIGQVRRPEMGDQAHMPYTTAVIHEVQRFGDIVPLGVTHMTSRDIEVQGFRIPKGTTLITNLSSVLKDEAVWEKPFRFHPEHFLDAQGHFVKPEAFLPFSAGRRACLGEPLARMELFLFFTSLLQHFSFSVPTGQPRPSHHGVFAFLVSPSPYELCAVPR
N-terminal Xaa-Pro-Lys N-methyltransferase 1 (Homo sapiens), sequence (Q9BV86 whole entry, looked up): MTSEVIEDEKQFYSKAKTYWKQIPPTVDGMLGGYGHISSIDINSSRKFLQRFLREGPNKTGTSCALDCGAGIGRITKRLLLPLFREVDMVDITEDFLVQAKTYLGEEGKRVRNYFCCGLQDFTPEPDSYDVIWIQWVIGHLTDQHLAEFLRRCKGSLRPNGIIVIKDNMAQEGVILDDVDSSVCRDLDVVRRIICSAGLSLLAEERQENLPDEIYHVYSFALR

Regarding `NCc1c[nH]c(=S)n1C1CCc2c(F)cc(F)cc2C1` (stereo not given), the Potency in assay [1] is 3.79 µM (active). In addition, the Potency result in assay [2] and in assay [3] was “inactive” throughout.
As for `Cc1c(-c2ccnn2C)cc(C(=O)NCc2ccc(S(C)(=O)=O)cn2)c(=O)n1-c1cccc(C(F)(F)F)c1`, the Potency result in assay [1], in assay [2] and in assay [3] was “inactive” in each case.
With `C[C@H](CCC(=O)O)[C@H]1CC[C@H]2[C@@H]3[C@H](O)C[C@@H]4C[C@H](O)CC[C@]4(C)[C@H]3CC[C@]12C`, the Potency result in assay [1], in assay [2] and in assay [3] was “inactive” throughout.
Take `CCC(=O)NS(=O)(=O)c1ccc(-c2c(-c3ccccc3)noc2C)cc1`: the Potency entry in assay [1], in assay [2] and in assay [3] was “inactive” throughout. Also, the Potency in assay [4] is 6.74 µM (active).
For `Cc1cn2c(N)c(Cl)cc(C(=O)NCC3CCN(CC(C)C)CC3)c2n1`, the Potency in assay [1] was 4.77 µM (active). Further, the Potency entry in assay [2] was “inactive”.
Consider `O=C(NCC(=O)N1CC[C@H](NC2CCC(O)(c3ccc(-c4ncccn4)cn3)CC2)C1)c1cccc(C(F)(F)F)c1` (stereo not given in full), for which the Potency entry in assay [1], in assay [2] and in assay [3] was “inactive” each time.
`C[C@]12C=CC(=O)C=C1CC[C@@H]1[C@@H]2[C@@H](O)C[C@@]2(C)[C@H]1CC[C@]2(O)C(=O)COC(=O)CCC(=O)O`: the Potency result in assay [1] and in assay [4] was “inactive” throughout. Also, the Potency in assay [3] was 0.258 µM (active).
Consider `CC(C)N(C[C@H]1O[C@@H](n2cnc3c(N)ncnc32)[C@H](O)[C@@H]1O)C1CC(CCc2nc3ccc(C(C)(C)C)cc3[nH]2)C1` (stereo not given in full), for which the Potency in assay [1] is 16.9 µM (active). In addition, the Potency result in assay [2] is “inactive”.
As for `CCc1cc2c(=O)c(-c3nc4ccccc4s3)coc2c(CN2CCCCC2)c1O`, the Potency entry in assay [1], in assay [2] and in assay [3] was “inactive” throughout.
On to `CCOC(=O)N1CCC(NCCNC(=O)c2ccccc2C)CC1`, for which the Potency in assay [1] was 10.7 µM (active). For the same compound, the Potency result in assay [2] and in assay [3] was “inactive” throughout.
For `COc1cccc(-c2ccc([C@@H](Oc3cc(-c4ccc(C[C@H](N)C(=O)O)cc4)nc(N)n3)C(F)(F)F)cc2)c1`, the Potency result in assay [1], in assay [2] and in assay [3] was “inactive” throughout.
In the case of `C=Cc1cc(O)cc2nc(-c3ccc(O)c(F)c3)oc12`, the results for the Potency in assay [1] and in assay [5] were 21.3 µM (active) and 44.7 µM (active), respectively.
For the compound `CC(C)c1ccc(CC(=O)N2CCC[C@@H](c3cccc(OC(C)(C)C(=O)O)c3)C2)cc1`, the Potency entry in assay [1], in assay [2] and in assay [3] was “inactive” throughout.
In the case of `COc1ccccc1-n1c(SCC(=O)Nc2nc3ccc(C)cc3s2)nc2c(c1=O)SCC2`, the Potency entry in assay [1], in assay [2] and in assay [3] was “inactive” each time.
Consider `CC1(C)OC(=O)C(OCC2CC2)=C1c1ccc(S(C)(=O)=O)cc1`, for which the Potency result in assay [1] and in assay [2] was “inactive” throughout.
Consider `CC(C)(C)NCC(O)COc1cccc2c1CCCC2=O` (stereo not given), for which the Potency entry in assay [4] was “inactive”. In addition, the Potency in assay [3] was 4.59 µM (active).
`CC(NCc1ccc(OCc2cccc(F)c2)cc1)C(N)=O` (stereo not given): the Potency result in assay [4], in assay [2] and in assay [3] was “inactive” each time.
With `CNC(=O)c1ccc2cc([C@@]3(O)CCn4cncc43)ccc2c1`, the Potency in assay [1] was 12 µM (active). Moreover, the Potency result in assay [2] and in assay [3] was “inactive” each time.
Regarding `CCN(CC)Cc1cc(Nc2ccnc3cc(Cl)ccc23)ccc1O`, the Potency entry in assay [4] is “inactive”.
Consider `CCOc1nc2cccc(C(=O)OCc3oc(=O)oc3C)c2n1Cc1ccc(-c2ccccc2-c2noc(O)n2)cc1`, for which the Potency in assay [4] is 3.38 µM (active). The Potency result in assay [2] and in assay [3] was “inactive” each time.
In the case of `O=S(=O)(Nc1ccc(C(O)(C(F)(F)F)C(F)(F)F)cc1)c1cccs1`, the Potency in assay [4] is 1.9 µM (active).
Consider `O=C(O)c1ccc(CCCc2ccc(OCCc3ccc(F)cc3)cc2)o1`, for which, in assay [4], the Potency result is “inactive”.
Take `CC(C)C(=O)c1cn(CC(=O)COc2ccc(Oc3ccccc3)cc2)c2ccc(C(=O)O)cc12`: the Potency result in assay [4], in assay [2] and in assay [3] was “inactive” each time.
Consider `O=C(Nc1cccnn1)N1CCC(=Cc2cccc(Oc3ccc(C(F)(F)F)cn3)c2)CC1`, for which the Potency in assay [1] is 10.7 µM (active); in assay [2], 11.5 µM (active); in assay [3] it was 10.3 µM (active).
As to `O=C(OCC12OC1C=CC(OC(=O)c1ccccc1)C2O)c1ccccc1` (stereo not given), in assay [2], the Potency result was “inactive”.
For the compound `CC1(C)O[C@@H]2C[C@H]3[C@@H]4CCC5=CC(=O)C=C[C@]5(C)[C@H]4[C@@H](O)C[C@]3(C)[C@]2(C(=O)CO)O1`, the Potency result in assay [2] was “inactive”.
For `CCOC(=O)c1c(C)nn(-c2cccc([N+](=O)[O-])c2)c1C`, the Potency in assay [1] was 8.49 µM (active). Also, the Potency entry in assay [2] and in assay [3] was “inactive” each time.
`COc1ccccc1[C@@H]1C2=C(CC(C)(C)CC2=O)Nc2n[nH]c(C(F)(F)F)c21`: in assay [4], the Potency was 8.49 µM (active). Moreover, the Potency entry in assay [2] and in assay [3] was “inactive” in each case.
With `CC(C)(O)c1ccc2c(c1)C(=O)CC1[C@](C)(CO)CCC[C@]21C` (stereo not given in full), the Potency entry in assay [5], in assay [2] and in assay [3] was “inactive” each time.
With `Nc1ncnc2c1ncn2[C@H]1CCCO1`, the Potency result in assay [1], in assay [2] and in assay [3] was “inactive” in each case.
With `O=C(c1ccc(NS(=O)(=O)c2cccc3cccnc23)cc1)N1CCN(CC2CC2)CC1`, in assay [2], the Potency result is “inactive”.
Consider `O=C(/C=C/c1c(C(=O)O)[nH]c2cc(Cl)cc(Cl)c12)Nc1ccccc1`, for which the Potency in assay [4] was 21.3 µM (active). Also, the Potency entry in assay [2] and in assay [3] was “inactive” throughout.
